Here are results for four compounds from PubChem BioAssay (EPA / NIEHS).

The target of assay [1] is Bile acid receptor (Homo sapiens) (UniProt Q96RI1). Nature of the assay: ATG_IR1_CIS: Attagene CIS-FACTORIAL HepG2 Assay for human Nuclear Receptor Subfamily 1 Group H Member 4 (NR1H4), IR1 submotif (AID 2282946). The note with it: IR1 reporter transcription, actives raise or lower the signal. In outline: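 Fluorescence of capillary-separated, HpaI-digested RT-PCR reporter products gave IR1-element mRNA induction in HepG2 cells 24 h after dosing. Endogenous transcription factors drove the cis-regulated reporters; activity was fitted bidirectionally against DMSO.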

A short description of assay [2]: ATG_GRE_CIS: Attagene CIS-FACTORIAL HepG2 Assay for human Glucocorticoid Response Elements (GRE) (AID 2282947). The note with it: HepG2 GRE cis-reporter, Attagene multiplex mRNA; actives raise or lower the signal. A digest of the protocol: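 Read-out: fluorescent reporter-transcript fragments separated by capillary electrophoresis after RT-PCR. Transiently transfected HepG2 cells carrying cis-element-driven reporter units were dosed for 24 h; gain or loss of signal fitted against DMSO control.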

Assay [3] is described as follows: ATG_ISRE_CIS: Attagene CIS-FACTORIAL HepG2 Assay for human Interferon Regulatory Factor 1 (IRF1) binding to an Interferon-Stimulated Response Element (ISRE) (AID 2282948). As to conditions: HepG2 ISRE cis-reporter (Attagene), mRNA transcription readout; actives raise or lower the signal. A digest of the protocol:
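Uses HepG2 liver cells transfected with cis-regulated reporters and measures mRNA 24 h post-dosing through RT-PCR, primer-extension labelling and capillary electrophoresis, with DMSO as negative control.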

The nature of assay [4]: ATG_M_32_CIS: Attagene CIS-FACTORIAL HepG2 Assay for M32 Transcription Factor (Internal Marker) (AID 2282949).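 Further: background control marker of the multiplexed CIS panel rather than a real target.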 As to conditions: HepG2 Attagene cis-factorial M32 reporter, mRNA; actives raise or lower the signal. A digest of the protocol: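 Using DMSO as baseline, bidirectional curve fits were applied to reporter mRNA signals. These came from transiently transfected HepG2 cells exposed for 24 h, with RNA analysed by RT-PCR, FAM primer extension, HpaI digestion and CE.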

In assay [5] the target is Hypoxia-inducible factor 1-alpha (Homo sapiens) (UniProt Q16665). Nature of the assay: ATG_HIF1a_CIS: Attagene CIS-FACTORIAL HepG2 Assay for human Hypoxia Inducible Factor 1 (HIF1A) (AID 2282951). The note with it: HepG2 Attagene cis-factorial HIF1a reporter transcription; actives raise or lower the signal. A digest of the protocol:
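Dosed 24 h, transfected HepG2 cells yielded total RNA whose reporter transcripts were RT-PCR-amplified and sized by capillary electrophoresis using fluorescent labelling; DMSO defined baseline, with gain and loss of signal both fitted.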

The target of assay [6] is Hepatocyte nuclear factor 6 (Homo sapiens) (UniProt Q9UBC0). As to the kind of experiment: ATG_HNF6_CIS: Attagene CIS-FACTORIAL HepG2 Assay for human Hepatocyte Nuclear Factor 6 (HNF6) (AID 2282952). The note with it: HepG2 Attagene cis-factorial HNF6 reporter transcription; actives raise or lower the signal. In outline:
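Endogenous transcription factor activity in human HepG2 liver cells was captured through cis-regulated reporter constructs. After 24 h treatment, reporter mRNA was measured by RT-PCR with capillary electrophoresis, and activity was fitted in both directions relative to DMSO.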

For assay [7], the target named is Heat shock factor protein 1 (Homo sapiens) (UniProt Q00613). As to the kind of experiment: ATG_HSE_CIS: Attagene CIS-FACTORIAL HepG2 Assay for human Heat Shock Transcription Factor 1 (HSE) (AID 2282953). As to conditions: HepG2 HSE cis-reporter, Attagene RNA transcription; actives raise or lower the signal. A digest of the protocol: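 HepG2, transient MRTU transfection, cis-promoter reporters (endogenous TF activity). 24 h compound. RNA → oligo(dT) RT → PCR → 6-FAM primer extension → HpaI cut → CE. Bidirectional fit vs DMSO.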

Assay [8] in a line: ATG_MRE_CIS: Attagene CIS-FACTORIAL HepG2 Assay for human Metal Responsive Element (MRE) (AID 2282954). The note with it: HepG2 MRE cis-reporter transcription, Attagene multiplex; actives raise or lower the signal. In outline: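 RT-PCR/capillary electrophoresis readout of reporter mRNA, 24 h post-dosing, in HepG2 cells transfected with multiplexed cis-regulated reporter constructs. Gain or loss of signal fitted bidirectionally against DMSO baseline.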

Assay [9] is described as follows: ATG_PBREM_CIS: Attagene CIS-FACTORIAL HepG2 Assay for human Phenobarbital-responsive Enhancer Module (PBREM) (AID 2282955). As to conditions: HepG2 PBREM cis-reporter, Attagene multiplexed transcription; actives raise or lower the signal. A digest of the protocol: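 Transfected liver-derived HepG2 cells exposed 24 h; PBREM reporter transcript quantified via RT-PCR and capillary electrophoresis, with activity in either direction referenced to DMSO.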

In assay [10] the target is Paired box protein Pax-6 (Homo sapiens) (UniProt P26367). As to the kind of experiment: ATG_Pax6_CIS: Attagene CIS-FACTORIAL HepG2 Assay for human Paired Box 6 (PAX6) (AID 2282956). As to conditions: HepG2 CIS-FACTORIAL PAX6 reporter transcription, RNA readout; actives raise or lower the signal. A digest of the protocol: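 DMSO-referenced bidirectional fits of reporter mRNA fluorescence; HepG2 with transient cis-promoter MRTUs, 24 h post-dose, RT-PCR plus capillary electrophoresis detection.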

Assay [11] can be described thus: ATG_PXRE_CIS: Attagene CIS-FACTORIAL HepG2 Assay for human Pregnane X Receptor Element (PXRE) (AID 2282957). The note with it: HepG2 Attagene CIS-FACTORIAL PXRE reporter, mRNA; actives raise or lower the signal. A digest of the protocol: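 Endogenous transcription factor activity in HepG2 was gauged through induction of reporter mRNA driven by a cis-regulating promoter element, sampled 24 h post-treatment. Activity was fitted in both directions against DMSO negative control.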

Assay [12] in a line: ATG_RORE_CIS: Attagene CIS-FACTORIAL HepG2 Assay for human RAR-related Orphan Receptor Element (RORE) (AID 2282959). The note with it: HepG2 Attagene cis-factorial RORE reporter, mRNA; actives raise or lower the signal. A digest of the protocol:
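Transiently transfected HepG2 reporter cells were treated 24 h. Reporter transcripts were detected by RT-PCR and capillary electrophoresis, with bidirectional fitting against DMSO.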

Assay [13] can be described thus: ATG_Sox_CIS: Attagene CIS-FACTORIAL HepG2 Assay for human SRY-box transcription factor (SOX) (AID 2282960). As to conditions: HepG2 Attagene cis-factorial SOX reporter, mRNA; actives raise or lower the signal. A digest of the protocol:
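Gain- or loss-of-signal endpoint, fitted bidirectionally with DMSO as negative control. Based on reporter mRNA from transfected HepG2 cells harvested 24 h post-treatment and quantified via RT-PCR and capillary electrophoresis.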

In assay [14] the target is Transcription factor Sp1 (Homo sapiens) (UniProt P08047). As to the kind of experiment: ATG_Sp1_CIS: Attagene CIS-FACTORIAL HepG2 Assay for human Specificity Protein 1 (Sp1) (AID 2282961). As to conditions: HepG2 Sp1 cis-reporter transcription, actives raise or lower the signal. In outline: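 Endpoint reflects endogenous Sp1 transcriptional activity, not an exogenous fusion protein: HepG2 cells with transfected cis-regulated reporters, 24 h dosing, RT-PCR/capillary electrophoresis mRNA read-out, DMSO-normalised bidirectional fit.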

A short description of assay [15]: ATG_SREBP_CIS: Attagene CIS-FACTORIAL HepG2 Assay for human Sterol Regulatory Element Binding (SREBP) (AID 2282962). As to conditions: HepG2 Attagene cis-factorial SREBP reporter, mRNA; actives raise or lower the signal. In outline:
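In this cis-format assay, HepG2 liver cells express reporters controlled by promoter elements responsive to native transcription factors. Exposure lasts 24 h; reporter mRNA fluorescence from capillary electrophoresis gives the signal, fitted bidirectionally against DMSO.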

Assay [16] concerns the target Signal transducer and activator of transcription 3 (Homo sapiens) (UniProt P40763). As to the kind of experiment: ATG_STAT3_CIS: Attagene CIS-FACTORIAL HepG2 Assay for human Signal Transducer and Activator of Transcription 3 (STAT3) (AID 2282963). As to conditions: HepG2, Attagene cis-factorial STAT3 reporter transcription; actives raise or lower the signal. In outline: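 Readout: fluorescent reporter mRNA fragments resolved by capillary electrophoresis. Setup: HepG2 transfected with MRTUs reporting endogenous transcription-factor activity, dosed 24 h. Gain or loss of signal fitted bidirectionally against DMSO control.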

A short description of assay [17]: ATG_TA_CIS: Attagene CIS-FACTORIAL HepG2 Assay for human TA Basal Promoter (AID 2282964). As to conditions: HepG2 Attagene CIS-factorial TA basal promoter reporter; actives raise or lower the signal. In outline: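 Read-out: fluorescent reporter-transcript fragments resolved by capillary electrophoresis after RT-PCR and HpaI digestion. Source: HepG2 cells carrying transiently transfected multi-reporter cis constructs, treated 24 h. Endpoint fitted bidirectionally relative to DMSO.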

Assay [18] in a line: ATG_TCF_b_cat_CIS: Attagene CIS-FACTORIAL HepG2 Assay for human T-Cell-Factor with beta-catenin (TCF/b-cat) (AID 2282965). As to conditions: HepG2 TCF/beta-catenin cis-reporter transcription, actives raise or lower the signal. A digest of the protocol: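 HepG2, transient MRTU transfection, cis-element-driven reporters (endogenous TFs). 24 h compound exposure. Readout: reporter mRNA by RT-PCR + 6-FAM primer extension, HpaI digest, capillary electrophoresis. Gain/loss fit vs DMSO baseline.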

A short description of assay [19]: ATG_M_06_CIS: Attagene CIS-FACTORIAL HepG2 Assay for M06 Transcription Factor (Internal Marker) (AID 2282950). As to conditions: HepG2 Attagene CIS-FACTORIAL M06 internal marker reporter; actives raise or lower the signal. A digest of the protocol:
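Read-out is fluorescence of labelled reporter cDNA fragments resolved by capillary electrophoresis after RT-PCR. Cells: HepG2 carrying transfected cis-promoter reporter units, treated 24 h. Gain or loss of signal fitted relative to DMSO.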

Assay [20] can be described thus: ATG_PPRE_CIS: Attagene CIS-FACTORIAL HepG2 Assay for human Peroxisome Proliferator-activated Response Element (PPRE) (AID 2282958). The note with it: HepG2 PPRE cis-element reporter, Attagene transcription factor profiling; actives raise or lower the signal. A digest of the protocol:
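Measured endpoint: PPRE-controlled reporter mRNA, detected by RT-PCR and capillary electrophoresis fluorescence, from transiently transfected HepG2 cells 24 h after dosing. Curves fitted in both directions using DMSO baseline.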

Active and inactive are the calls of the source. How the source made its calls: active means hit-call score of the fitted dose curve at least 0.9, where 1 is the maximum; inactive means score below 0.9.

Sequence of Paired box protein Pax-6 (Homo sapiens) (P26367 whole entry, looked up): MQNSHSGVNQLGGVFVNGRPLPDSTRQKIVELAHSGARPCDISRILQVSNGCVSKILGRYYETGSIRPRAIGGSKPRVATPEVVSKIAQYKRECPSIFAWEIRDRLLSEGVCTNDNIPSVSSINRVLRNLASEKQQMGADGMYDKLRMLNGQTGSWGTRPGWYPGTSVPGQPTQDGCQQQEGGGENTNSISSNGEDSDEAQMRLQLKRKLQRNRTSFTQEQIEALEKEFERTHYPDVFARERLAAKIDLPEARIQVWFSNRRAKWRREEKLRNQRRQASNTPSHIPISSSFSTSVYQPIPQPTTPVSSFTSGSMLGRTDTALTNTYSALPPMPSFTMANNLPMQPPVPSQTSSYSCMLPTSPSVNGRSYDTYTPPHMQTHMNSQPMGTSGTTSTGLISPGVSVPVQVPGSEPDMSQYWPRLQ
Sequence of Transcription factor Sp1 (Homo sapiens) (P08047 whole entry, looked up, the tested form may be a part): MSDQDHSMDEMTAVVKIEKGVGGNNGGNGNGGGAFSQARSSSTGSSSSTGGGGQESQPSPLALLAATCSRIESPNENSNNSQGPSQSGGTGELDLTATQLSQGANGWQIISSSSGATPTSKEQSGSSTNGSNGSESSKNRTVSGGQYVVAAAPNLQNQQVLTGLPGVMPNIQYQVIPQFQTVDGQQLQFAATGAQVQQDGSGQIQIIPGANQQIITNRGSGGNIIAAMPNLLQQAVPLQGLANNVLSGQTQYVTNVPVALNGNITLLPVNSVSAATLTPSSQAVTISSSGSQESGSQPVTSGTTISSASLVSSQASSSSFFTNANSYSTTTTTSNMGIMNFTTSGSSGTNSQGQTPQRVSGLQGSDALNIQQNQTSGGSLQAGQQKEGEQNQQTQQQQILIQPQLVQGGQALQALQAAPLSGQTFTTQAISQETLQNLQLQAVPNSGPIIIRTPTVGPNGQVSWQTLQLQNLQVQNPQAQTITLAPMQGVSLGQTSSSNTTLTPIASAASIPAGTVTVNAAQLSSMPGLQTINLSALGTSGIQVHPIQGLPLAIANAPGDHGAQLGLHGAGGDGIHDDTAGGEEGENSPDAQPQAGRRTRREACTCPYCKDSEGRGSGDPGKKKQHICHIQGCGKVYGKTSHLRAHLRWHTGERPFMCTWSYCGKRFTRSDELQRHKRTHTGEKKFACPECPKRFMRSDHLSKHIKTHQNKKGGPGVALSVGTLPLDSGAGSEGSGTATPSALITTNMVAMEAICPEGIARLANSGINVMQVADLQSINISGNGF
Sequence of Bile acid receptor (Homo sapiens) (Q96RI1 whole entry, looked up): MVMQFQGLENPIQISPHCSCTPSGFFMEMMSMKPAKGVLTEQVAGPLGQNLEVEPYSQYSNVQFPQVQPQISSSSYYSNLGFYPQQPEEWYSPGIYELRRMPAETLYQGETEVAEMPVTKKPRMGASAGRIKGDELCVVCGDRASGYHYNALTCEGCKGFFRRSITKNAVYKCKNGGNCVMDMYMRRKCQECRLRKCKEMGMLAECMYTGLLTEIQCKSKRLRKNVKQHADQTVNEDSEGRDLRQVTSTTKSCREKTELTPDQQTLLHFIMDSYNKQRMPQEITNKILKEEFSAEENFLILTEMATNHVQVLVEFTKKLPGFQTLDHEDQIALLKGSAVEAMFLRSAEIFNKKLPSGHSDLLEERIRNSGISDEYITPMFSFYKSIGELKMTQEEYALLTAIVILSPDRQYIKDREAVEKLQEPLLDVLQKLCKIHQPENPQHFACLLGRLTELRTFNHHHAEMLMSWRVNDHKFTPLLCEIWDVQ
Sequence of Heat shock factor protein 1 (Homo sapiens) (Q00613 whole entry, looked up): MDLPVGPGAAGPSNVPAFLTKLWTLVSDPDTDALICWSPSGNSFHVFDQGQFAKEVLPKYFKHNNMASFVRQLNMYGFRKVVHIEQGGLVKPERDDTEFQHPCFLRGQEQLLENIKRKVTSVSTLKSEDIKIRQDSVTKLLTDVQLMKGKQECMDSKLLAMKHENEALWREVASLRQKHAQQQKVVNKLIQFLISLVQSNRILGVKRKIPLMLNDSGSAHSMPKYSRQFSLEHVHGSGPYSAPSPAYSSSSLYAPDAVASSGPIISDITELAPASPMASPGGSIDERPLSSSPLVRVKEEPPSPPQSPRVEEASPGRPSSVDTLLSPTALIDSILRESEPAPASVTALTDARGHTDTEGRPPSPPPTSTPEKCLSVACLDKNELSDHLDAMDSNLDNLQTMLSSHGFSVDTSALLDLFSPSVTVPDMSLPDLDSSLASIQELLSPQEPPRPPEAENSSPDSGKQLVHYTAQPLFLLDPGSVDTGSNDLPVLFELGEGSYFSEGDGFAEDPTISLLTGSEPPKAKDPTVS
Sequence of Hypoxia-inducible factor 1-alpha (Homo sapiens) (Q16665 whole entry, looked up): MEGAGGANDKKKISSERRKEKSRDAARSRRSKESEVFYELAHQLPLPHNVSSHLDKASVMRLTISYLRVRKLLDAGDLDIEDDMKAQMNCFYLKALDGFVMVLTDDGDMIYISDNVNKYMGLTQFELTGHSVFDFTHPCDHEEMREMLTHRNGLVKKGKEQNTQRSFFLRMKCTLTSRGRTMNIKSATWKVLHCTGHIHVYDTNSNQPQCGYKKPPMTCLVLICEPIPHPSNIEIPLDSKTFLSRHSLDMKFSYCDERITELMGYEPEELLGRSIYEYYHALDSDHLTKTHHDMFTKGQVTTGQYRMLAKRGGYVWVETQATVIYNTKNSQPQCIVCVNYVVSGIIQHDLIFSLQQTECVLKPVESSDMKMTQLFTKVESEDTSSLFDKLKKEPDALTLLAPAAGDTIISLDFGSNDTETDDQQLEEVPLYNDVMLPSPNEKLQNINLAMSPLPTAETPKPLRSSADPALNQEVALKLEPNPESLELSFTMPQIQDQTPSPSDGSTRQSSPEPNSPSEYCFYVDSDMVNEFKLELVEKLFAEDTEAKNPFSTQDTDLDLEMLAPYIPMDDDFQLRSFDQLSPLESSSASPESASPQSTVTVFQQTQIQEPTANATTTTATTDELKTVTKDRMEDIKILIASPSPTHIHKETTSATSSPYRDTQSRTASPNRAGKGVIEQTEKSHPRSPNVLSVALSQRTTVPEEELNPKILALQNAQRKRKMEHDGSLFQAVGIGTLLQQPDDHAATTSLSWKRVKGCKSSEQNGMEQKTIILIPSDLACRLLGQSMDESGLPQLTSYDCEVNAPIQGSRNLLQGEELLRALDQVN
Sequence of Hepatocyte nuclear factor 6 (Homo sapiens) (Q9UBC0 whole entry, looked up): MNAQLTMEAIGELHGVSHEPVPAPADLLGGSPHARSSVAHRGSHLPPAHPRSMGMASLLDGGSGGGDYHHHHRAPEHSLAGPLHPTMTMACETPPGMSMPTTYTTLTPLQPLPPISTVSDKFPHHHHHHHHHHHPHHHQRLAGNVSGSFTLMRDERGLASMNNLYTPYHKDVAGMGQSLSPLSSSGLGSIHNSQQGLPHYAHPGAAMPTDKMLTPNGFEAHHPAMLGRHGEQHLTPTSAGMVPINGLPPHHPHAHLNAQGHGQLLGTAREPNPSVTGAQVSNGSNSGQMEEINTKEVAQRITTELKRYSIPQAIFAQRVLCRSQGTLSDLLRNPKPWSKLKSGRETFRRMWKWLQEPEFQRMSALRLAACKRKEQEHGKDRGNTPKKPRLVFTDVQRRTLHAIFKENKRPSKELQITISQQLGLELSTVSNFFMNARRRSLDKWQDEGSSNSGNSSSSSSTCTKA
Sequence of Signal transducer and activator of transcription 3 (Homo sapiens) (P40763 whole entry, looked up, the tested form may be a part): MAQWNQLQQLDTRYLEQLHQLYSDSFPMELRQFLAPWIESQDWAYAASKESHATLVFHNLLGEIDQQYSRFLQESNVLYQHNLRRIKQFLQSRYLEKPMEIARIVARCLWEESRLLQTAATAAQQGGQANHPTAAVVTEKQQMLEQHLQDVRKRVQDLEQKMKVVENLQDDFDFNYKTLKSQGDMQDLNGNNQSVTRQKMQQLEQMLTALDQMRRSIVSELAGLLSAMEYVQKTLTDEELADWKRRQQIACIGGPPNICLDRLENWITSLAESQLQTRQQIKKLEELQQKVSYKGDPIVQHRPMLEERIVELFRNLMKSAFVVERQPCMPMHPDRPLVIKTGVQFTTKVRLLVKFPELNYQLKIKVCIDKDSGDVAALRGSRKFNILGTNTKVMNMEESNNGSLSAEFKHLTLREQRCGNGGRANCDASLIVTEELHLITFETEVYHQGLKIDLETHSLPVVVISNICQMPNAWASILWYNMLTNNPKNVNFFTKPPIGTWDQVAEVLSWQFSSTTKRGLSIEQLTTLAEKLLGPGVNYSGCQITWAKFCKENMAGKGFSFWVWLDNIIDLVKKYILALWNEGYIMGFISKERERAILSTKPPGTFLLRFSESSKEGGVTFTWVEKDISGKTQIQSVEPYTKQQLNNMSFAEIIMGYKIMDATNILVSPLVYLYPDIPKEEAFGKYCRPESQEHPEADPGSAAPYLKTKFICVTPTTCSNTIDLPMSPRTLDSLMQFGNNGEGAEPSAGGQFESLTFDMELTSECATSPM

As to `O=C1c2ccccc2C(=O)c2c(O)ccc(O)c21`, the outcome in assay [1], in assay [2], in [3], in assay [4], in assay [5] and in assay [6] was inactive. The outcome in assay [7], in [8], in assay [9], in [10], in assay [12] and in assay [13] was inactive. In addition, the compound was classed as inactive in [14], in assay [15], in [16], in assay [17] and in assay [18]. Also, the AC50 in [11] is 7.05 µM (active).
As to `CCOC(=O)CN`, the compound was called inactive in [1], in assay [2], in assay [3], in [19], in [6] and in assay [7]. Besides, the call in [8], in assay [9], in assay [10], in assay [11], in assay [20] and in assay [12] was inactive. Moreover, the compound was called inactive in assay [13], in assay [14], in assay [15], in assay [16], in assay [17] and in [18].
For the compound `CC(C)(C)c1ccc(C(=O)O)cc1`, the compound was called inactive in assay [1], in [2], in assay [3], in [4], in assay [5] and in assay [6]. In addition, the compound was called inactive in [7], in [8], in [10], in assay [11], in assay [20] and in assay [12]. Further, the compound was called inactive in assay [13], in [14], in assay [16], in [17] and in assay [18].
As for `C1CCCCC1`, the compound was classed as inactive in assay [1], in [2], in [3], in assay [19], in [5] and in assay [6]. The result in assay [7], in assay [8], in assay [9], in assay [10], in assay [11] and in assay [20] was inactive. For the same compound, the compound was called inactive in [12], in assay [13], in [14], in assay [15], in [16] and in assay [17].

In general, AC50 refers to the midpoint of the concentration-response curve, whichever way the signal moves.
